The list is not random: actives were taken first. Their share in the collection is about 3.3%.
PLK1 PBD inh = PLK1 (human) polo-box domain binding inhibition; P53350; Plk1 PBD binding of FITC phosphopeptide, fluorescence polarization; Potency, µM, without a hit: max response, negative = inhibition, hits mostly inhibitors; hit rate 2.8% among 360,000; AID 720504; also: potency is read from the fitted curve at half-maximal effect; series mostly up to about 57 µM; nearly all actives have a fitted effect of over 65% in size
Target sequence (P53350 whole entry, looked up, the tested form may be a part): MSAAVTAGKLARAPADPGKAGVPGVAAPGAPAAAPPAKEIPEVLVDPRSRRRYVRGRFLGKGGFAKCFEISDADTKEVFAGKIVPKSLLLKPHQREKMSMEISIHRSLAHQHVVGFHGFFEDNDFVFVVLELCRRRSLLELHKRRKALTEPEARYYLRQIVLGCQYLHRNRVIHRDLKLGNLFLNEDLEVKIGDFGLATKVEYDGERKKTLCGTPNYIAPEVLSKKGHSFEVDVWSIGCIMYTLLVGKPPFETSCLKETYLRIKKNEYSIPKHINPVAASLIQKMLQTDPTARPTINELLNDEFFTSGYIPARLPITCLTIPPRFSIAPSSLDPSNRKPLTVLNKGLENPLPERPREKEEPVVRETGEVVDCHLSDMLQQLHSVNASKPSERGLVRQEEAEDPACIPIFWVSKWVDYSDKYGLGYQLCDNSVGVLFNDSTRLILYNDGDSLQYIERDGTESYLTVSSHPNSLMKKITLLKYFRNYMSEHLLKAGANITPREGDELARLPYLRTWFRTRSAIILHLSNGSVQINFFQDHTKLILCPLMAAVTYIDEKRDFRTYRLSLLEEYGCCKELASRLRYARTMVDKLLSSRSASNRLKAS
WRN inhibitor = inhibitors of human WRN helicase. Potency, µM (titrated, usually from 114 µM), for inactives: top-dose activity change, negative = inhibition, actives largely listed as inhibitors. Q14191. WRN helicase unwinding, fluorescent forked duplex, kinetic. hit rate 0.46% among 360,000; also: potency is read from the fitted curve at half-maximal effect; nearly all actives have a fitted effect of over 55% in size
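WRN at 20 nM final preincubated with compound 15 min at room temperature; reaction started with 100 nM fluorophore/quencher forked duplex oligonucleotide and 2 mM ATP final. Unwinding followed kinetically by red fluorescence (ex 525, em 598 nm).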
USP2a inh = inhibitors of human ubiquitin-specific protease USP2a | USP2 core, Ub-CHOP2 coupled fluorogenic reporter, 485/531 | Potency, µM (highest dose often 38.3 µM), for inactives: at the top dose activity change, negative = inhibition, actives largely listed as inhibitors | hit rate 0.01% among 330,000;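 also: potency is read from the fitted curve at half-maximal effect; plate controls were DMSO wells for no effect and full inhibition by NEM control for full effect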
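USP2 core (10nM final) preincubated 30min RT with compound in 20mM Tris-HCl pH 8.0, 2mM CaCl2, 2mM beta-mercaptoethanol, 0.05% CHAPS; 25nM Ub-CHOP2 plus 25nM reporter substrate added, fluorescence (Ex485/Em531) read after 60min.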
PI5P4Ka inh = inhibitors of human PI5P4K alpha | PI5P4Kalpha enzyme, ADP-Glo luminescence, 60 min; hits give low values | max response, % | hit rate 1.2% among 330,000 | AID 652105; active = max response of -50% or lower; inconclusive = between -30% and -50%; inactive = -30% or higher; also: value at the top dose of about 77 µM
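qHTS, 1536-well: enzyme/substrate mix, compound by pin tool, 5 microM ATP final; RT 60 min; ADP-Glo reagents 1 (45 min) then 2 (30 min); luminescence.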
USP1 inh = USP1/UAF1 (human) deubiquitinase inhibition; O94782; recombinant USP1/UAF1, Ub-Rhodamine cleavage fluorescence; Potency, µM (doses to about 57.1 µM), for inactives: top-dose activity change, negative = inhibition, hits mostly inhibitors; hit rate 0.23% among 390,000; also: potency is read from the fitted curve at half-maximal effect; nearly all actives have a fitted effect of over 60% in size
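High-throughput fluorogenic screen: 1nM USP1/UAF1 complex, Ub-Rho substrate 150nM final, 50mM HEPES pH 7.8 with 0.5mM EDTA, 0.1 mg/ml BSA, 1mM TCEP and 0.01% Tween-20.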
* marks the source's active call; other numbers are inactive results; ? = inconclusive; · = no result shown; [ ] = remark or other dose. Unless noted, calls follow the shape of the dose curve; as a rule, active = well fitted curve in the direction sought with a large enough effect; inconclusive = small, poorly fitted or top-dose-only effect, or another doubt; inactive = no such curve, though single readings can be large; an effect the other way counts as inactive or inconclusive. Unless noted, % is scaled to controls: 0 for no effect and ±100 for the full control effect.

SMILES	PLK1 PBD inh	WRN inhibitor	USP2a inh	PI5P4Ka inh	USP1 inh
COc1ccc(-c2cc(C(F)(F)F)nc(SCC(=O)NCC(C)C)n2)cc1OC	·	·	·	·	-22%
COc1ccc(C2CC(=O)NC(NC(=O)c3ccc(Br)cc3)=N2)c(OC)c1OC (centres undefined)	·	·	·	·	-19%
O=C(O)c1cccc(N/N=C/C2=C(Cl)c3cc(Cl)ccc3SC2)c1	21µM*	-17%	-20%	8	-27%
Cc1ccc(C2=NN=C(NC(=O)CSc3nncn3C)SC2)cc1	3µM*	-29%	1%	?	-24%
O=C(/C=C/c1ccc([N+](=O)[O-])cc1)Nc1cccc(C(=O)Nc2ccccc2C(=O)O)c1	?	32µM*	1%	-66*	?
Cc1ccccc1C(=O)Nc1ccc(S(=O)(=O)NCC2CCCO2)cc1 (centres undefined)	-1%	10%	·	-1	-27%
Cc1ccc(/C=C/C(=O)O)cc1S(=O)(=O)Nc1ccc(C(=O)O)cc1	27µM*	0%	-11%	-10	-11%
COc1cc(C(=O)NCc2nc3cccnc3n2Cc2ccc(C)cc2)cc(OC)c1OC	·	·	·	·	-13%
Cc1ccc(C)c(N2CCN(C(=O)c3cc(S(=O)(=O)N4CCCC4)c[nH]3)CC2)c1	·	·	·	·	-22%
c1ccc(-c2cnn3c(-c4ccccc4)c(-c4ccccc4)nc3n2)cc1	65%	-4%	?	-2	1.4µM*
c1ccc(Cc2nnc3sc(-c4ccc5c(c4)OCCO5)nn23)cc1	-7%	5%	6%	2	-15%
O=C(Cc1cccc(C(F)(F)F)c1)Nc1ccccc1	24µM*	-1%[57.1 µM]	0%	12	-3%
COc1ccc(-c2nc3ccc(NS(=O)(=O)c4ccc(C)cc4)cc3o2)cc1	·	·	·	·	-22%
O=S(=O)(Nc1nc2ccccc2nc1Nc1ccccc1Br)c1ccccc1	·	·	·	·	-32%
COc1ccc(-n2nnnc2S(=O)(=O)CC(=O)N2CCCCC2)cc1	12µM*	-34%	-2%	1	?
Cn1c(Sc2ccc(C(=O)O)cc2[N+](=O)[O-])nnc1-c1ccccc1	4.2µM*	?	0%	-77*	-7%
COC(=O)c1ccc(NC(=O)N2CCC(CN3CCc4ccccc4C3)CC2)cc1	·	·	·	·	-19%
C(=C\n1nnc2ccccc21)/c1ccc[nH]1	-4%	?	1%	-77*	-3%
CC=CCn1c(SCc2ccccc2)nc2c1c(=O)[nH]c(=O)n2C	27µM*	-9%	·	-58*	·
COc1ccc(-n2c(=O)c3ccccc3n(Cc3ccc(F)cc3Cl)c2=O)cc1OC	·	·	·	·	-22%
CC(C)c1ccc(CN2C(=O)NC3(CCCCCC3)C2=O)cc1	27µM*	5%	-3%	-3	-21%
O=C(Nc1cnc2ccccc2c1)N1CCCCC1	-13%	3%	0%	-4	4%
O=c1oc2cc(O)ccc2cc1-c1nc2ccccc2o1	11µM*	-21%	·	-24	·
C=CCCCCCCCCC(=O)Nc1ncccn1	12µM*	6%	2%	-24	-21%
CCCN1C(=O)c2ccccc2CC1(C)C(=O)NC1CCCCC1 (centres undefined)	·	·	·	·	-12%
SMILES	PLK1 PBD inh	WRN inhibitor	USP2a inh	PI5P4Ka inh	USP1 inh
Cc1ccc(C(=O)NC(C)c2ccc3c(c2)OCO3)s1 (centres undefined)	12µM*	1%	9%	?	-14%
COc1ccccc1OCCNc1nc2c(c(=O)n(C)c(=O)n2C)n1C	19µM*	0%	0%	-23	-8%
Cc1ccc(S(=O)(=O)NC(=O)Nc2ccc(N(C)C)cc2)cc1	-13%	1%	2%	-27	18µM*
Cc1ccc(NC2=C(N3CCCCC3)C(=O)c3ccccc3C2=O)cc1	-11%	-14%	-6%	·	?
CN(Cc1ccccc1)c1nc2c(S(=O)(=O)c3ccccc3)nnn2c2ccsc12	·	·	·	·	-3%
O=C1CC(c2ccc(Cl)cc2)CC(=O)C1CS(=O)(=O)c1ccccc1 (centres undefined)	27µM*	-7%[57.1 µM]	-4%	-58*	-1%
Cn1c(=O)c2c(-c3ccccc3Cl)n(-c3cc(Cl)ccc3O)cc2n(C)c1=O	·	·	·	·	3%
COc1ccc(-n2c(SCC(=O)Nc3nnc(C)s3)nc3c([nH]c4ccccc43)c2=O)cc1	·	·	·	·	-17%
CCc1cccc(C)c1NC(=O)c1cc(C)nc2c1c(C)nn2-c1cccc(Cl)c1C	·	·	·	·	-2%
Cc1ccc2c3c(cccc13)-c1ccccc1C2=O	-4%	-27%[57.1 µM]	6%	20	-27%
CCN(CC(F)(F)C(F)F)S(=O)(=O)c1ccc(NC(=O)OC)cc1	3.8µM*	5%	3%	0	-19%
O=c1[nH]c(=O)c2[nH]c(=S)n(-c3ccccc3)c2[nH]1	-8%	-2%	·	-56*	-16%
CCOc1cc(/C=C2/C(=N)N3C(=NC2=O)SN=C3S(C)(=O)=O)ccc1OC(=O)c1ccco1	?	-5%	4%	?	-15%
CN1CCN(c2ccc(Cl)cc2NS(=O)(=O)c2ccccc2Cl)CC1	27µM*	0%	-4%	0	-20%
CCS(=O)(=O)C1=NSC2=NC(=O)/C(=C\c3ccc(OC(=O)c4ccco4)cc3)C(=N)N21	?	-16%	1%	-87*	?
CCOn1c(=O)c(-c2ccc(Br)cc2)[n+]([O-])c2ccccc21	-5%	9%	0%	0	-19%
O=C1SC(SCc2ccccc2Cl)=N/C1=C\c1ccc(C(=O)O)cc1	17µM*	-18%[11.6 µM]	-6%	-27	-5%
COc1ccc(C2C(C(C)=O)=C(C)N=c3s/c(=C\c4cc(C)n(C)c4C)c(=O)n32)c(OC)c1 (centres undefined)	-9%	?	16%	12	18µM*
CCCn1cc(S(=O)(=O)c2ccc(Cl)cc2)c(=O)c2cc(OC)ccc21	3µM*	11%	1%	?	?
COc1ccc(NC(=O)C2CCN(S(=O)(=O)c3ccc4c(c3)CCCC(=O)N4)CC2)c(OC)c1	·	·	·	·	-14%
Cn1c(SCC(=O)N2CCc3ccccc32)nc2cccnc21	24µM*	10%	0%	-13	-11%
O=C1NC(=S)N/C1=C/c1cc([N+](=O)[O-])ccc1O	-27%	?	2%	-61*	-20%
Nc1cc(C(=O)OCC(=O)c2ccc(CC(=O)N3CCOCC3)s2)ccc1Cl	-14%	-28%	0%	-52*	-19%
O=C(NCc1ccccc1)C1=C[C@@H](c2ccc(Br)cc2)C[C@@H](OCCCCO)O1	-12%	-7%	2%	-2	?
COc1ccccc1NC(=O)C(C(C)C)N1C(=O)c2ccccc2C1=O (centres undefined)	-1%	-4%	-1%	9	-29%
Cc1ccccc1NC(=O)Cn1nnc(C(=O)NCc2ccco2)c1N	27µM*	0%	3%	-10	-8%

Screening data: PubChem, National Center for Advancing Translational Sciences (NCATS)
